Outcome and AC50 data for eight compounds are collected here from PubChem BioAssay (EPA / NIEHS).

Settings in all cases: mRNA level, 48 h; actives raise or lower the signal
Read-out in assay [1]: DNA damage-inducible transcript 3 (DDIT3), DDIT3 (gene 1649)
Briefly: LTEA_HepaRG_DDIT3: Life Technologies and Expression Analysis (LTEA) Assay for DNA damage-inducible transcript 3 (DDIT3) using HepaRG (AID 2283488). The essentials:
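qRT-PCR readout (Fluidigm TaqMan), housekeeping-normalized to ACTB, GAPDH, POLR2A. HepaRG cells, 48 h exposure, 8-point half-log series from 100 uM in 0.5% DMSO, duplicates. Gain or loss of signal fitted against DMSO baseline.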

Read-out in assay [2]: Pro-epidermal growth factor (Homo sapiens) (UniProt P01133)
Briefly: LTEA_HepaRG_EGF: Life Technologies and Expression Analysis (LTEA) Assay for Epidermal growth factor (EGF) using HepaRG (AID 2283489). A digest of the protocol: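 HepaRG cells (~100,000/well, 48 h pre-culture) exposed in duplicate for 48 h in serum-free induction medium to 8 half-log concentrations up to 100 uM in 0.5% DMSO. EGF mRNA by qRT-PCR, normalized to ACTB/GAPDH/POLR2A; bidirectional fit versus DMSO.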

Read-out in assay [3]: Early growth response protein 1 (EGR1) transcription factor, EGR1 (gene 1958)
Briefly: LTEA_HepaRG_EGR1: Life Technologies and Expression Analysis (LTEA) Assay for Early growth response protein 1 (EGR1) transcription factor using HepaRG (AID 2283490). The essentials:
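EGR1 transcript levels quantified by qRT-PCR (Fluidigm arrays) against three housekeeping genes after 48 h chemical exposure of HepaRG cells. Eight-point half-log series topping at 100 uM, 0.5% DMSO vehicle, analyzed for gain or loss.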

Read-out in assay [4]: Ezrin (EZR), EZR (gene 7430)
Briefly: LTEA_HepaRG_EZR: Life Technologies and Expression Analysis (LTEA) Assay for Ezrin (EZR) using HepaRG (AID 2283491). A digest of the protocol:
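Gain or loss of EZR mRNA is scored relative to 0.5% DMSO in human HepaRG cultures treated 48 h with test chemicals in duplicate, eight half-log concentrations from 100 uM.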

Read-out in assay [5]: CYP3A5 (gene 1577)
The experiment in a line: LTEA_HepaRG_CYP3A5: Life Technologies and Expression Analysis (LTEA) Assay for CYP3A5 using HepaRG (AID 2283493). A digest of the protocol:
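qRT-PCR read-out: CYP3A5 transcript in HepaRG lysates, housekeeping-normalized (ACTB/GAPDH/POLR2A), fitted bidirectionally against 0.5% DMSO baseline. Exposure 48 h, eight half-log concentrations up to 100 uM, duplicates.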

Read-out in assay [6]: Fatty Acid-Binding Protein 1 (FABP1), FABP1 (gene 2168)
Briefly: LTEA_HepaRG_FABP1: Life Technologies and Expression Analysis (LTEA) Assay for Fatty Acid-Binding Protein 1 (FABP1) using HepaRG (AID 2283494). A digest of the protocol: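 FABP1 expression by TaqMan qRT-PCR, normalised to three housekeeping genes, in HepaRG cells after 48 h chemical treatment. Eight-point half-log series topping at 100 uM in 0.5% DMSO, duplicates; gain or loss fitted relative to vehicle.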

Read-out in assay [7]: Cytochrome P450 4A22 (Homo sapiens) (UniProt Q5TCH4)
The experiment in a line: LTEA_HepaRG_CYP4A22: Life Technologies and Expression Analysis (LTEA) Assay for Cytochrome P450 4A22 (CYP4A22) using HepaRG (AID 2283495). A digest of the protocol:
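Differentiated HepaRG cells in serum-free induction medium exposed 48 h in duplicate to eight half-log concentrations up to 100 uM in 0.5% DMSO. CYP4A22 mRNA quantified by TaqMan qRT-PCR, normalized to ACTB, GAPDH and POLR2A; bidirectional fit versus DMSO.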

Read-out in assay [8]: Glutathione S-Transferase (GSTA2), GSTA2 (gene 2939)
Briefly: LTEA_HepaRG_GSTA2: Life Technologies and Expression Analysis (LTEA) Assay for Glutathione S-Transferase (GSTA2) using HepaRG (AID 2283497). The essentials: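 GSTA2 transcript levels came from Fluidigm TaqMan qRT-PCR normalized to three housekeeping genes, fitted in both directions against DMSO. HepaRG cultures received chemicals for 48 h in serum-free induction medium (0.5% DMSO), 8 half-log concentrations up to 100 uM, duplicate.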

Read-out in assay [9]: Glutamate-cysteine ligase catalytic (GCLC), GCLC (gene 2729)
The experiment in a line: LTEA_HepaRG_GCLC: Life Technologies and Expression Analysis (LTEA) Assay for Glutamate-cysteine ligase catalytic (GCLC) using HepaRG (AID 2283498). A digest of the protocol:
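Expression by TaqMan qRT-PCR, normalized to three housekeeping genes (ACTB, GAPDH, POLR2A), with up- or down-regulation fitted against DMSO. HepaRG cells dosed in duplicate for 48 h with 8 half-log concentrations up to 100 uM, vehicle 0.5% DMSO.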

Read-out in assay [10]: growth arrest and DNA damage 45 (GADD45G), GADD45G (gene 10912)
Briefly: LTEA_HepaRG_GADD45G: Life Technologies and Expression Analysis (LTEA) Assay for growth arrest and DNA damage 45 (GADD45G) using HepaRG (AID 2283499). The essentials: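 Differentiated human HepaRG cells, 48 h post-plating, exposed 48 h in serum-free induction medium to 8 half-log concentrations (top 100 uM, 0.5% DMSO) in duplicate. GADD45G mRNA measured by Fluidigm TaqMan qRT-PCR, normalized to ACTB, GAPDH, POLR2A; bidirectional fit versus DMSO.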

Read-out in assay [11]: Glutamate-cysteine ligase regulatory (GCLM), GCLM (gene 2730)
Briefly: LTEA_HepaRG_GCLM: Life Technologies and Expression Analysis (LTEA) Assay for Glutamate-cysteine ligase regulatory (GCLM) using HepaRG (AID 2283500). A digest of the protocol:
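HepaRG, 48 h dosing, 100 uM top, half-log x8, 0.5% DMSO vehicle. Readout: GCLM mRNA by TaqMan qRT-PCR, housekeeping-normalized (ACTB/GAPDH/POLR2A). Curves fit bidirectionally vs DMSO baseline.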

Read-out in assay [12]: Hypoxia-inducible factor 1-alpha (Homo sapiens) (UniProt Q16665)
The experiment in a line: LTEA_HepaRG_HIF1A: Life Technologies and Expression Analysis (LTEA) Assay for Hypoxia-inducible factor 1 (HIF1A) Trancription factor using HepaRG (AID 2283503). The essentials:
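Gain- or loss-of-signal HIF1A mRNA changes are fitted against a DMSO baseline. HepaRG cultures receive eight concentrations, highest 100 uM, for 48 h in serum-free induction medium with 0.5% DMSO.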

Read-out in assay [13]: 3-Hydroxy-3-Methylglutaryl-CoA Synthase 2 (HMGCS2), HMGCS2 (gene 3158)
The experiment in a line: LTEA_HepaRG_HMGCS2: Life Technologies and Expression Analysis (LTEA) Assay for 3-Hydroxy-3-Methylglutaryl-CoA Synthase 2 (HMGCS2) using HepaRG (AID 2283504). The essentials:
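Human HepaRG cells in serum-free induction medium were exposed in duplicate for 48 h to 8-point half-log series from 100 uM top in 0.5% DMSO. HMGCS2 mRNA measured by TaqMan qRT-PCR, normalised to ACTB, GAPDH, POLR2A; bidirectional fit versus DMSO.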

Read-out in assay [14]: HGF (gene 3082)
Briefly: LTEA_HepaRG_HGF: Life Technologies and Expression Analysis (LTEA) Assay for Hepatocyte Growth Facto (HGF) using HepaRG (AID 2283505). The essentials: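 Differentiated HepaRG cells in serum-free induction medium exposed 48 h in duplicate, 8 half-log concentrations from 100 uM in 0.5% DMSO. HGF mRNA by qRT-PCR, normalised to ACTB, GAPDH, POLR2A; bidirectional fitting.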

Read-out in assay [15]: Insulin Like Growth Factor 1 (IGF1), IGF1 (gene 3479)
The experiment in a line: LTEA_HepaRG_IGF1: Life Technologies and Expression Analysis (LTEA) Assay for Insulin Like Growth Factor 1 (IGF1) using HepaRG (AID 2283506). A digest of the protocol: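 qRT-PCR readout of IGF1 mRNA, normalized to three housekeeping genes, after 48 h chemical exposure of HepaRG cells. Concentrations: 8-point half-log series, top 100 uM, 0.5% DMSO vehicle. Gain or loss fitted against DMSO baseline.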

Read-out in assay [16]: Intercellular Adhesion Molecule 1 (ICAM1), ICAM1 (gene 3383)
The experiment in a line: LTEA_HepaRG_ICAM1: Life Technologies and Expression Analysis (LTEA) Assay for Intercellular Adhesion Molecule 1 (ICAM1) using HepaRG (AID 2283507). The essentials: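 Differentiated human HepaRG cells in serum-free induction medium exposed 48 h in duplicate to 8 half-log concentrations (top 100 uM, 0.5% DMSO). ICAM1 mRNA quantified by TaqMan qRT-PCR, normalized to ACTB, GAPDH and POLR2A; bidirectional fitting versus DMSO.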

Read-out in assay [17]: Cytochrome P450 7A1 (Homo sapiens) (UniProt P22680)
Briefly: LTEA_HepaRG_CYP7A1: Life Technologies and Expression Analysis (LTEA) Assay for Cytochrome P450 7A1 (CYP7A1) using HepaRG (AID 2283496). A digest of the protocol: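 Using 0.5% DMSO as vehicle and baseline, chemicals were tested in duplicate over an 8-point range from 100 uM on HepaRG cells for 48 h; qRT-PCR signals were normalised to ACTB, GAPDH and POLR2A.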

Read-out in assay [18]: Heat shock 70 kDa protein 1 (HSPA1A), gene 3303
The experiment in a line: LTEA_HepaRG_HSPA1A: Life Technologies and Expression Analysis (LTEA) Assay for Heat shock 70 kDa protein 1 (HSPA1A) using HepaRG (AID 2283502). A digest of the protocol: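 HepaRG, 48 h exposure, 8-pt half-log CRC from 100 uM in 0.5% DMSO, duplicates. Readout: TaqMan qRT-PCR of HSPA1A mRNA, housekeeping-normalized (ACTB/GAPDH/POLR2A). Bidirectional fit vs 0.5% DMSO baseline.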

Read-out in assay [19]: Glutathione S-transferase M3 (GSTM3), GSTM3 (gene 2947)
The experiment in a line: LTEA_HepaRG_GSTM3: Life Technologies and Expression Analysis (LTEA) Assay for Glutathione S-transferase M3 (GSTM3) using HepaRG (AID 2283501). The essentials: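 Differentiated human HepaRG cells were exposed in duplicate for 48 h in serum-free induction medium, 8 points from 100 uM top in half-log steps, 0.5% DMSO. GSTM3 mRNA was measured by TaqMan qRT-PCR, normalized to ACTB, GAPDH and POLR2A; bidirectional fit versus DMSO.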

Activity calls are given as the source filed them. Rule for the calls: active = hit-call score of the fitted dose curve at least 0.9, where 1 is the maximum; inactive = score below 0.9.

Chain of Hypoxia-inducible factor 1-alpha (Homo sapiens) (Q16665 whole entry, looked up): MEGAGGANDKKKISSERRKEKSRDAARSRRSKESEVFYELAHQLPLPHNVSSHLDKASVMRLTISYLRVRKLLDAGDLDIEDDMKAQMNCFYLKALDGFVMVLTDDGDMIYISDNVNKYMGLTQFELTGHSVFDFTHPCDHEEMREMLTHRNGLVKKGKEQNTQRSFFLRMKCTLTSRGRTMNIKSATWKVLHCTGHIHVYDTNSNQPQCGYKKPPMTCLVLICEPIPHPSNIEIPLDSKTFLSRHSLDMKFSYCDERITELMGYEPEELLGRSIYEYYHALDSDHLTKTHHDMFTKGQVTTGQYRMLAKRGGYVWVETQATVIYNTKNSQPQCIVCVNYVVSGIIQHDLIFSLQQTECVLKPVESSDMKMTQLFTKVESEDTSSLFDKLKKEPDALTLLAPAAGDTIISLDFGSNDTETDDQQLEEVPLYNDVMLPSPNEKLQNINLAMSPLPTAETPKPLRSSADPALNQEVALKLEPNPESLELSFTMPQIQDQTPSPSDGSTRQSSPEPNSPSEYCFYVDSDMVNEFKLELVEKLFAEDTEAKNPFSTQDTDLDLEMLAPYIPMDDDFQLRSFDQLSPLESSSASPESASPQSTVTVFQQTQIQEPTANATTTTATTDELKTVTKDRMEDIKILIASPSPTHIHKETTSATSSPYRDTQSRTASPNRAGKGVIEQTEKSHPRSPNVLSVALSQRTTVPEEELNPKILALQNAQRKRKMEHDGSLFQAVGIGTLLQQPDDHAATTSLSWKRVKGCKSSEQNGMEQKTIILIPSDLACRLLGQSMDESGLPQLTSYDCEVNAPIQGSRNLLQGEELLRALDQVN

With `CCOP(=O)(OCC)Oc1cc(C)nc(C(C)C)n1`, the compound was called inactive in [1], in [2], in [3], in assay [4], in assay [5] and in assay [6]. Further, the result in assay [7], in assay [8], in assay [9], in assay [10], in assay [11] and in assay [12] was inactive. For the same compound, the outcome in [13], in assay [14], in assay [15] and in assay [16] was inactive.
Regarding `Cc1nn(-c2cc(NS(C)(=O)=O)c(Cl)cc2Cl)c(=O)n1C(F)F`, the call in assay [1], in assay [2], in [3], in assay [4], in assay [5] and in assay [6] was inactive. Moreover, the result in assay [7], in assay [17], in assay [8], in assay [9], in assay [10] and in assay [12] was inactive. In addition, the compound was called inactive in assay [13], in [14] and in [16].
Turning to `C#CC(C)(C)NC(=O)c1cc(Cl)cc(Cl)c1`, the compound was called inactive in assay [1], in assay [2], in assay [3], in assay [4], in assay [5] and in assay [6]. Further, the outcome in [8], in assay [9], in assay [10], in [18], in [12] and in assay [13] was inactive. The call in assay [14] and in assay [16] was inactive. For the same compound, the results for the AC50 in assay [7] and in [15] were 40.9 µM (active) and 14.8 µM (active), respectively.
On to `CCCSP(=O)(OCC)SCCC`, for which the compound was called inactive in [1], in assay [2], in assay [3], in assay [4], in assay [5] and in assay [7]. In addition, the compound was classed as inactive in assay [8], in assay [9], in [10], in assay [19], in assay [18] and in assay [12]. Further, the compound was classed as inactive in [13], in [14] and in assay [16]. Besides, the AC50 (commonly the concentration at which the activity in the assay is half-maximal) in assay [6] is 15.5 µM (active); in assay [17], 22.1 µM (active).
Turning to `CCOP(=S)(OCC)OC(Cl)C(Cl)(Cl)Cl` (stereo unspecified), the result in assay [1], in assay [2], in [3], in assay [4], in assay [5] and in assay [6] was inactive. The call in assay [7], in [17], in assay [8], in [9], in [10] and in [12] was inactive. For the same compound, the compound was called inactive in assay [13], in assay [14], in assay [15] and in [16].
Regarding `COP(=O)(OC)C(O)C(Cl)(Cl)Cl` (stereo unspecified), the compound was called inactive in assay [1], in [2], in assay [3], in assay [4], in assay [6] and in assay [9]. The result in [10], in assay [11], in assay [19], in assay [13], in assay [14] and in [16] was inactive.
In the case of `CN(C)C(=O)Nc1cccc(C(F)(F)F)c1`, the call in [1], in [2], in assay [3], in assay [4], in assay [5] and in assay [6] was inactive. Moreover, the compound was classed as inactive in assay [7], in [8], in assay [9], in assay [10], in assay [12] and in assay [13]. Moreover, the call in assay [14] and in assay [16] was inactive.
Consider `CC1(C(=O)Nc2ccc(O)c(Cl)c2Cl)CCCCC1`, for which the compound was classed as inactive in [1], in assay [2], in assay [3], in assay [4], in assay [5] and in assay [6]. Also, the compound was classed as inactive in assay [7], in assay [8], in assay [9], in assay [10], in assay [18] and in [12]. Also, the compound was called inactive in assay [13], in [14] and in assay [16].
